What was measured:
Experiment in all cases: DAPPL (digital affinity profiling via proximity ligation, sequencing); 10 mM Tris-HCl pH 7.5, 50 mM NaCl, 1 mM DTT, 4% glycerol, room temperature, 30 min; GST-TFs on glutathione beads, 16-mer random dsDNA library, 0.1% formaldehyde crosslink after washing; high values mean tight binding
FLI1 = target: T1, FLI1 (Homo sapiens, UniProt Q01543 1-452); conditions: protein: recombinant; tags: N-terminal GST; dsDNA, one strand shown
T1 sequence: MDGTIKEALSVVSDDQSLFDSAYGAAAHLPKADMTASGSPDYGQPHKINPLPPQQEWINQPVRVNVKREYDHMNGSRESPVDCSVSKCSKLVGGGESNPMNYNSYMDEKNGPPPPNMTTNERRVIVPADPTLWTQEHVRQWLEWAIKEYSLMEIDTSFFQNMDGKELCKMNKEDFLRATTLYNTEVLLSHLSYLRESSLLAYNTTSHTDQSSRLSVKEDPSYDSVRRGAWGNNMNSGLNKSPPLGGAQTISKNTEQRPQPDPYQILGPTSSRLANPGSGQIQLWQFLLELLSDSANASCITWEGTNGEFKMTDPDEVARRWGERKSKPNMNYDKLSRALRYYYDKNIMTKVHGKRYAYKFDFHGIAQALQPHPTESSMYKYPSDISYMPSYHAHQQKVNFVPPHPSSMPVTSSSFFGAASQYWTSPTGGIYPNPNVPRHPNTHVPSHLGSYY
Summary of the method: (§1)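 A tag-only sample was pooled with DNA-barcoded human transcription factors that had been expressed in yeast as GST fusions and captured on glutathione beads. The pools were incubated for 30 min at room temperature with 200 nmole of a random double-stranded 16-mer DNA library in Tris/NaCl/DTT/glycerol buffer, then washed, crosslinked with 0.1% formaldehyde, proximity-ligated (BsaI/T4 ligase, 1 h, 37 °C), PCR-amplified and sequenced on an Illumina NextSeq500. Binding signal is each hexamer's read frequency for a factor divided by its frequency for the tag-only sample.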

ELK1 = target: T2, ELK1 (Homo sapiens, UniProt P19419 1-428); conditions: protein: recombinant; tags: N-terminal GST; dsDNA, one strand shown
T2 sequence: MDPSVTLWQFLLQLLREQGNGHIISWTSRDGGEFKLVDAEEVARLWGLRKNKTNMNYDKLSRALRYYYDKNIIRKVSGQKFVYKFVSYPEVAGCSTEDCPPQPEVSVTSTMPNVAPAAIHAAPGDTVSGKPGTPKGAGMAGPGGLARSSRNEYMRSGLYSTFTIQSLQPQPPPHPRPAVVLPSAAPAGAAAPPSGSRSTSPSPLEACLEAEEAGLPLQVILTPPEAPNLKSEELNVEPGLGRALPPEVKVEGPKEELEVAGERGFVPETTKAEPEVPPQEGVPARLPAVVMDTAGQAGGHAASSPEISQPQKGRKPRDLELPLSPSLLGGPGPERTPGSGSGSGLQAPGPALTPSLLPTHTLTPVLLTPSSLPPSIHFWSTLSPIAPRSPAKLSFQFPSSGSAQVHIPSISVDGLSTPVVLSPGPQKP
Summary of the method: as §1

GABPA = target: T3, GABPA (Homo sapiens, UniProt Q06546 1-454); conditions: protein: recombinant; tags: N-terminal GST; dsDNA, one strand shown
T3 sequence: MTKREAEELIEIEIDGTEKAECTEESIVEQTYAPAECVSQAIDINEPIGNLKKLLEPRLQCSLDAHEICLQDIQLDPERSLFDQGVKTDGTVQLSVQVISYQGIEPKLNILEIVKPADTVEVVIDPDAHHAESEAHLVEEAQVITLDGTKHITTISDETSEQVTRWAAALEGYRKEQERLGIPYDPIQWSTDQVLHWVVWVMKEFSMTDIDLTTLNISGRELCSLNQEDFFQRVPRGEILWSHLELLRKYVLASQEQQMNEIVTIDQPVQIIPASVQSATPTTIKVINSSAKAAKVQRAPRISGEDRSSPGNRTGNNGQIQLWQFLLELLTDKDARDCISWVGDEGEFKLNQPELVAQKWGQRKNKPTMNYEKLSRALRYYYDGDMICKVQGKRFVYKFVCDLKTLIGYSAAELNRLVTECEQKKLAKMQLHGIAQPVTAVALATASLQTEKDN
Summary of the method: as §1

ERG = target: T4, ERG (Homo sapiens, UniProt P11308 1-479); conditions: protein: recombinant; tags: N-terminal GST; dsDNA, one strand shown
T4 sequence: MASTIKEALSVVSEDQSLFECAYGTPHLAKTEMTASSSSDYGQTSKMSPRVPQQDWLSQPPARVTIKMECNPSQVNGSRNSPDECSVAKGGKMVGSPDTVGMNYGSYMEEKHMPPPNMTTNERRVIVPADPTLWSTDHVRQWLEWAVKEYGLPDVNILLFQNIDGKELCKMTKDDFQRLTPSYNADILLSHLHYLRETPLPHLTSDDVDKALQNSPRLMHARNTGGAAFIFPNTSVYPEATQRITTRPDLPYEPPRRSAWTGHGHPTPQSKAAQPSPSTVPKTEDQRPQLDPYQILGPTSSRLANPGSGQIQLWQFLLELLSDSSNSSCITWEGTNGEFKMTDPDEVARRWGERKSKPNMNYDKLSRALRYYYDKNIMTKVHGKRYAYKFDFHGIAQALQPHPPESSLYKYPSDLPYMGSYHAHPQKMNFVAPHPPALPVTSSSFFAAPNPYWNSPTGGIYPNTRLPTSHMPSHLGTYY
Summary of the method: as §1

ELF1 = ELF1 (Homo sapiens, UniProt P32519 1-619); conditions: protein: recombinant; tags: N-terminal GST; dsDNA, one strand shown
Summary of the method: as §1

EHF = target: T5, EHF (Homo sapiens, UniProt Q9NZC4 1-300); conditions: protein: recombinant; tags: N-terminal GST; dsDNA, one strand shown
T5 sequence: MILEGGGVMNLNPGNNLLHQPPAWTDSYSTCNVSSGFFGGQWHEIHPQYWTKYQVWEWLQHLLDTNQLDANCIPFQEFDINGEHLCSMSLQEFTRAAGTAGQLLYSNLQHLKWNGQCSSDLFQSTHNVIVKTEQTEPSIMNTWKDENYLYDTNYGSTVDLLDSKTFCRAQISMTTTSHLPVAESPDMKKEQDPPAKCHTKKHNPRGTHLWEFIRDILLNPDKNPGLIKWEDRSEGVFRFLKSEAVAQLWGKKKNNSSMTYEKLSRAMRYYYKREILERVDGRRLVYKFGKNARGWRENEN
Summary of the method: as §1

SPI1 = SPI1 (Homo sapiens, UniProt P17947 1-270); conditions: protein: recombinant; tags: N-terminal GST; dsDNA, one strand shown
Summary of the method: as §1

SPIB = SPIB (Homo sapiens, UniProt Q01892 1-262); conditions: protein: recombinant; tags: N-terminal GST; dsDNA, one strand shown
Summary of the method: as §1

ELK3 = target: T6, ELK3 (Homo sapiens, UniProt P41970 1-407); conditions: protein: recombinant; tags: N-terminal GST; dsDNA, one strand shown
T6 sequence: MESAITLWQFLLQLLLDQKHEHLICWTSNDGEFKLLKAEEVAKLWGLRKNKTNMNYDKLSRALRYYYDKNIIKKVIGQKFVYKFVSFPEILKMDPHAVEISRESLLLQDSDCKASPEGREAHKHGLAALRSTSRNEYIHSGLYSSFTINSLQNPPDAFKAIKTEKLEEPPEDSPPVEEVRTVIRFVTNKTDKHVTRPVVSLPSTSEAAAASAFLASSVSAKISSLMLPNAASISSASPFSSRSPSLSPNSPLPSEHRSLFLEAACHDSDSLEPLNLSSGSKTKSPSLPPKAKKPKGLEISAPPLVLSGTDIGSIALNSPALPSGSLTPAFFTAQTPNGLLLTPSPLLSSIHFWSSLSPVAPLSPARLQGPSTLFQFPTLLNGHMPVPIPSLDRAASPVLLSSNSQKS
Summary of the method: as §1

FEV = target: T7, FEV (Homo sapiens, UniProt Q99581 1-238); conditions: protein: recombinant; tags: N-terminal GST; dsDNA, one strand shown
T7 sequence: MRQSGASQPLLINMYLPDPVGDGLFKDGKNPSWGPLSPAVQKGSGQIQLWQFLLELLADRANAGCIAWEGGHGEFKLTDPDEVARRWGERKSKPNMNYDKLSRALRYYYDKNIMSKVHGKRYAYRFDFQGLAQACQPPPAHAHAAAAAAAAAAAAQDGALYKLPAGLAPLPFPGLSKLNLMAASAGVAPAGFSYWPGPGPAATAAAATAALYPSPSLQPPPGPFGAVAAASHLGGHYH
Summary of the method: as §1

ETV5 = ETV5 (Homo sapiens, UniProt P41161 1-510); conditions: protein: recombinant; tags: N-terminal GST; dsDNA, one strand shown
Summary of the method: as §1

HSF1 = HSF1 (Homo sapiens, UniProt Q00613 1-529); conditions: protein: recombinant; tags: N-terminal GST; chain copies: 3; dsDNA, one strand shown
Summary of the method: as §1

SPIC = target: T8, SPIC (Homo sapiens, UniProt Q8N5J4 1-248); conditions: protein: recombinant; tags: N-terminal GST; dsDNA, one strand shown
T8 sequence: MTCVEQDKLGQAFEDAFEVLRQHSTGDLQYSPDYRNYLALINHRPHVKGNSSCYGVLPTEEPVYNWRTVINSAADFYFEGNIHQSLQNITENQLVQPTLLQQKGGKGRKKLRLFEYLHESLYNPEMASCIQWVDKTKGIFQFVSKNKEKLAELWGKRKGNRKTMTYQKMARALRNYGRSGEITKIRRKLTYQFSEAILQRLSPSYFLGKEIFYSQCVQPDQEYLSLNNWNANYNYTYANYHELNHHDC
Summary of the method: as §1

ELF4 = ELF4 (Homo sapiens, UniProt Q99607 1-663); conditions: protein: recombinant; tags: N-terminal GST; dsDNA, one strand shown
Summary of the method: as §1

ELK4 = target: T9, ELK4 (Homo sapiens, UniProt P28324-2 1-405); conditions: protein: recombinant; tags: N-terminal GST; dsDNA, one strand shown
T9 sequence: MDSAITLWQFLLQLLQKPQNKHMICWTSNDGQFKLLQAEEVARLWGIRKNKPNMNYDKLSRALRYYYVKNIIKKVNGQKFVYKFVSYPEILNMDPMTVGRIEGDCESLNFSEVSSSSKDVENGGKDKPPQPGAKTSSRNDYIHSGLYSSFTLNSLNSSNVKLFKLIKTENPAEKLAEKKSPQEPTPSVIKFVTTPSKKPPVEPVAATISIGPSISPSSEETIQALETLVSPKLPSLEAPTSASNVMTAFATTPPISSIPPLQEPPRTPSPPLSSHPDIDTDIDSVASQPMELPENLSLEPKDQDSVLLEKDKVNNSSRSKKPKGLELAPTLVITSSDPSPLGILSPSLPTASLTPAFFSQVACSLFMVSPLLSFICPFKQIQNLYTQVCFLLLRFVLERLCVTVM
Summary of the method: as §1

ETV2 = target: T10, ETV2 (Homo sapiens, UniProt O00321 1-342); conditions: protein: recombinant; tags: N-terminal GST; dsDNA, one strand shown
T10 sequence: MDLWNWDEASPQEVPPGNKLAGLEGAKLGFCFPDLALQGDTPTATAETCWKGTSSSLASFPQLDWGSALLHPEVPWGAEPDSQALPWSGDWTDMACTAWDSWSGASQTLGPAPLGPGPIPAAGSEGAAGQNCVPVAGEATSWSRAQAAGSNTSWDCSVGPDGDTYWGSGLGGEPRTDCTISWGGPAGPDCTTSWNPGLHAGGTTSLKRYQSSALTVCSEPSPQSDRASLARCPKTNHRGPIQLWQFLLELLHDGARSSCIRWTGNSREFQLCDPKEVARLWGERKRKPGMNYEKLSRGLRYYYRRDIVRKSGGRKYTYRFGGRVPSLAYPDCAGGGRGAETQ
Summary of the method: as §1

ELF3 = target: T11, ELF3 (Homo sapiens, UniProt P78545 1-371); conditions: protein: recombinant; tags: N-terminal GST; dsDNA, one strand shown
T11 sequence: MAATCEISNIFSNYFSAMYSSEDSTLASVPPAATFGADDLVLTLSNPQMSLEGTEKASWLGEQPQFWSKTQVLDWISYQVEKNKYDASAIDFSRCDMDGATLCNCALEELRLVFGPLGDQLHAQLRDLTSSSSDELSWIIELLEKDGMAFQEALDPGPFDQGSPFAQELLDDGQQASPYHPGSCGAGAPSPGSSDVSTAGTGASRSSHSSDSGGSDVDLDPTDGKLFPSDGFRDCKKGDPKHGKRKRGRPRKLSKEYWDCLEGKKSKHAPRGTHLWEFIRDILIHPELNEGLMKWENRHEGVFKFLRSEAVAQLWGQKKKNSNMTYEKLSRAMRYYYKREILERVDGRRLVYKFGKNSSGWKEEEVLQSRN
Summary of the method: as §1

CRX = CRX (Homo sapiens, UniProt O43186 1-299); conditions: protein: recombinant; tags: N-terminal GST; dsDNA, one strand shown
Summary of the method: as §1

ETV1 = ETV1 (Homo sapiens, UniProt P50549 1-477); conditions: protein: recombinant; tags: N-terminal GST; dsDNA, one strand shown
Summary of the method: as §1

Chain of ETV5 (P41161 whole entry): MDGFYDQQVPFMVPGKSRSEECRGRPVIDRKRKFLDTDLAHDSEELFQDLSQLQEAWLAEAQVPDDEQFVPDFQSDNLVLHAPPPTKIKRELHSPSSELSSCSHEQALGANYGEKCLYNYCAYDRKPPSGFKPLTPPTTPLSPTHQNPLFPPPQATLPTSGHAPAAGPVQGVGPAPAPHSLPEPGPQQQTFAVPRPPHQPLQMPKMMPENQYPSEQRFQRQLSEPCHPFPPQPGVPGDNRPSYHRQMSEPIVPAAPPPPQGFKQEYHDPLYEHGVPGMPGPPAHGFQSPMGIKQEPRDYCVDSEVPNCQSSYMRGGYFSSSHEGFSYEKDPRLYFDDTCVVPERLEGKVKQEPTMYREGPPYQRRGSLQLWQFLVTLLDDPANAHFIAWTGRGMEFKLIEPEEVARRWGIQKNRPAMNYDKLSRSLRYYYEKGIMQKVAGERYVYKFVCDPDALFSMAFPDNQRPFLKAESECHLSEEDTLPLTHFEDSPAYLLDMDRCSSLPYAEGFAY
Chain of ELF4 (Q99607 whole entry): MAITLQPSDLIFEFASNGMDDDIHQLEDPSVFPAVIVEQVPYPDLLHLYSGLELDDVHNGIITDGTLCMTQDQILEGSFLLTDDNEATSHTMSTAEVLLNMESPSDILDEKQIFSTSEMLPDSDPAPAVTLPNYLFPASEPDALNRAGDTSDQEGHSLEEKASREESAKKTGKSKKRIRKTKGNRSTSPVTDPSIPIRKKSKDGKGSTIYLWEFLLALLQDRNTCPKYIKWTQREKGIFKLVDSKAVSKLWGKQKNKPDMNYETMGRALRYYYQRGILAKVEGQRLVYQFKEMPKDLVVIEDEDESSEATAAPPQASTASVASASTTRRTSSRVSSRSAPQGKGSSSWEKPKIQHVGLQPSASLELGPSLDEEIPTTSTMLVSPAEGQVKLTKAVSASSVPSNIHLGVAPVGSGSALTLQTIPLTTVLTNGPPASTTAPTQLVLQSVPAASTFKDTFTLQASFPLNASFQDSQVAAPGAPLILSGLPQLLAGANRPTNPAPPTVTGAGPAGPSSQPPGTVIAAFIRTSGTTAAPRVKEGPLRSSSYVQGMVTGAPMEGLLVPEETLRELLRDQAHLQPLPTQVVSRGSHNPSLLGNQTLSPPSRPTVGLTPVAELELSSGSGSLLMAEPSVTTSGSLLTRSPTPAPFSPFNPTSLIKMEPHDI
Chain of HSF1 (Q00613 whole entry): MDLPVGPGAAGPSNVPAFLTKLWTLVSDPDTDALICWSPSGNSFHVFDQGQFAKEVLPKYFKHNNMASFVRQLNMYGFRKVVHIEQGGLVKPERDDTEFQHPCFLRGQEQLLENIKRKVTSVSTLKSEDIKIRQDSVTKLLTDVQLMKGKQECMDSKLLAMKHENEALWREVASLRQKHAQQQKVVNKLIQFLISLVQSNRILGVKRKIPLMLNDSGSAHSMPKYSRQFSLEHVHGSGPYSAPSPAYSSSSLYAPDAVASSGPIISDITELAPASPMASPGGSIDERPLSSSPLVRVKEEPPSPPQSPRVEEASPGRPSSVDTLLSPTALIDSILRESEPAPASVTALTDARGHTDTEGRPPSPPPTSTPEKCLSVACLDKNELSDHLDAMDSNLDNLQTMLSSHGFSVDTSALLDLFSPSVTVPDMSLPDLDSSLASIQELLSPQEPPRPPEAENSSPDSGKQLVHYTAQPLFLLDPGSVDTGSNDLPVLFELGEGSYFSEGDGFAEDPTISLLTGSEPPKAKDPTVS
Chain of CRX (O43186 whole entry): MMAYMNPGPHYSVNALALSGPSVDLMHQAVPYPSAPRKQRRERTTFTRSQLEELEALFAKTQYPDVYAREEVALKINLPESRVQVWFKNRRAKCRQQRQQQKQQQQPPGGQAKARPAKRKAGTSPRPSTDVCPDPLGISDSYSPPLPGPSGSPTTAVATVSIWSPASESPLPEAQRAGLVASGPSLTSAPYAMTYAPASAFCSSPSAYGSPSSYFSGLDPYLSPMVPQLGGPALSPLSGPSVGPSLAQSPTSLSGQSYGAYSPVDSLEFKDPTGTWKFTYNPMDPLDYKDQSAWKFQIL
Chain of ELF1 (P32519 whole entry): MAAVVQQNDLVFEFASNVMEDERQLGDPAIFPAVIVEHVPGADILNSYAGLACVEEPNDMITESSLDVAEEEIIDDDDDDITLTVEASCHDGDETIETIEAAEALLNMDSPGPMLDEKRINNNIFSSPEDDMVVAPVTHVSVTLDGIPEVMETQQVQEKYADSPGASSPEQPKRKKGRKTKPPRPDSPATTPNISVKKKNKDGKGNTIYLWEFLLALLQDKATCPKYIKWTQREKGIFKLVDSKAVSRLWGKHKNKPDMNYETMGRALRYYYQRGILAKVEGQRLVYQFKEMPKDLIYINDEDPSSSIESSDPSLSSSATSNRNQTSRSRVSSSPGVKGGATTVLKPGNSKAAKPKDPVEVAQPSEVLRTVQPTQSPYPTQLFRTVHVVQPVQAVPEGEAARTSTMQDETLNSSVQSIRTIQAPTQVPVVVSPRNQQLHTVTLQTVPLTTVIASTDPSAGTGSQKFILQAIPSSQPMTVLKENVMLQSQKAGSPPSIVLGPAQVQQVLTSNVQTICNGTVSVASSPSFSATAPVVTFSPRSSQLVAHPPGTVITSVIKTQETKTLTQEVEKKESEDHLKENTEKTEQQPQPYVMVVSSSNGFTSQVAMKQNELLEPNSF
Chain of ETV1 (P50549 whole entry): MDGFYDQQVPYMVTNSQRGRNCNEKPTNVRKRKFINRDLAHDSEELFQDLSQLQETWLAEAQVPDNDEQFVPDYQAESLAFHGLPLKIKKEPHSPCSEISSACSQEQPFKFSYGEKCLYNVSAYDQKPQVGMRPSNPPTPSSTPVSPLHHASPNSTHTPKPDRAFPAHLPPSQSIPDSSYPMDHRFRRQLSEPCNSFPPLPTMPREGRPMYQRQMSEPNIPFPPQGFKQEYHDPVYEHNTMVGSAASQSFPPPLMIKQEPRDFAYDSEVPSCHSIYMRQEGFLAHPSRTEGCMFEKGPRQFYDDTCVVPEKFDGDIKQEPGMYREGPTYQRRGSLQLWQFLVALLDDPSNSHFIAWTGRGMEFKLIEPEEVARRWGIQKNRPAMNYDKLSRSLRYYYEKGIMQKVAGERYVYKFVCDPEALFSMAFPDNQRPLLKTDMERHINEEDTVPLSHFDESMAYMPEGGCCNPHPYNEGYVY
Chain of SPIB (Q01892 whole entry): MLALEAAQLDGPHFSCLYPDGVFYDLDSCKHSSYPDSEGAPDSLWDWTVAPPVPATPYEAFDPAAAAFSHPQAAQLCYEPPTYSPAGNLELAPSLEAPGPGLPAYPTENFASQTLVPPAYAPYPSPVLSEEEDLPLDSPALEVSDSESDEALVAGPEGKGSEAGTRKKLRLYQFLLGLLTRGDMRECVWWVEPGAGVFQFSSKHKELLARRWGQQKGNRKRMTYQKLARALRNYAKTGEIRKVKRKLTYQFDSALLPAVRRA

## TTCCTA
FLI1
  binding signal: 1.82 fold enrichment (6-mer frequency, TF over GST control)
ELK1
  binding signal: 1.72 fold enrichment (6-mer frequency, TF over GST control)
GABPA
  binding signal: 1.55 fold enrichment (6-mer frequency, TF over GST control)
ERG
  binding signal: 1.78 fold enrichment (6-mer frequency, TF over GST control)
ELF1
  binding signal: 1.63 fold enrichment (6-mer frequency, TF over GST control)
EHF
  binding signal: 1.59 fold enrichment (6-mer frequency, TF over GST control)
SPI1
  binding signal: 1.7 fold enrichment (6-mer frequency, TF over GST control)
SPIB
  binding signal: 1.93 fold enrichment (6-mer frequency, TF over GST control)
ELK3
  binding signal: 1.74 fold enrichment (6-mer frequency, TF over GST control)
FEV
  binding signal: 1.62 fold enrichment (6-mer frequency, TF over GST control)
ETV5
  binding signal: 1.79 fold enrichment (6-mer frequency, TF over GST control)
HSF1
  binding signal: 1.59 fold enrichment (6-mer frequency, TF over GST control)
SPIC
  binding signal: 1.67 fold enrichment (6-mer frequency, TF over GST control)
ELF4
  binding signal: 1.57 fold enrichment (6-mer frequency, TF over GST control)
ELK4
  binding signal: 1.52 fold enrichment (6-mer frequency, TF over GST control)
ETV2
  binding signal: 1.77 fold enrichment (6-mer frequency, TF over GST control)
ELF3
  binding signal: 1.84 fold enrichment (6-mer frequency, TF over GST control)
CRX
  binding signal: 1.47 fold enrichment (6-mer frequency, TF over GST control)
ETV1
  binding signal: 1.72 fold enrichment (6-mer frequency, TF over GST control)
